# Bioassay records deposited in PubChem BioAssay by National Center for Advancing Translational Sciences (NCATS).
# Rab9 promoter act – activates the Rab9 promoter; Potency, µM (highest dose often 9.22 µM), inactives show at the top dose activation, negative = inhibition, usual class: activators; AID 485297; 320,000 tested, 2.8% active; Huh7 Rab9 promoter-luciferase reporter, luminescence, 24 h; also: % of control where 0% means no effect; nearly all actives have a fitted effect of over 60% in size
#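 Quantitative HTS format; Huh7 Rab9-luciferase reporter cells (1500/well) receive compound 2 h post-plating, incubate 24 h at 37 °C, then get luciferase reagent for 10 min before luminescence reading.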
# ELG1 genotoxic – induces genotoxicity in HEK293T cells with luciferase-tagged ELG1; HEK293T ELG1-luciferase reporter, luminescence, 16 h; Potency, µM (doses to about 46 µM), for inactives: at the highest dose activity change, positive = activation, actives largely listed as activators; 330,000 tested, 1.3% active; AID 504466; also: % of control where 0% means no effect; nearly all actives have a fitted effect of over 60% in size
#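 Step 1: seed 2,000 HEK293T ELG1-luciferase cells per well. Step 2: add compound or DMSO, incubate 16 hr at 37 °C. Step 3: ONE-Glo, 30 min at room temperature, read luminescence.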
# ELG1 DNA repair – blocks ELG1-dependent DNA repair in HEK293T cells; 330,000 tested, 2.3% active; AID 504467; HEK293T ELG1-luciferase reporter, luminescence, 16 h; DNA damage induced by 5-fluorouridine; Potency, µM (top dose mostly 46.1 µM), for inactives: at the top dose activity change, negative = inhibition, most hits filed as inhibitors; also: % is scaled to controls: 0 for no effect and ±100 for the full control effect; nearly all actives have a fitted effect of over 55% in size
#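 5-Fluorouridine DNA damage + compound/DMSO, 2,000 cells/well, 16 h, 37 °C/5% CO2. ONE-Glo, 30 min RT, luminescence. Readout = decrease in reporter signal.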
# NPC1 promoter act – activates the NPC1 promoter; Huh7 NPC1 promoter luciferase reporter, 24 h; Potency, µM (doses to about 9.22 µM), for inactives: top-dose activation, usual class: activators; 320,000 tested, 2.4% active; also: % of control where 0% means no effect; nearly all actives have a fitted effect of over 60% in size
#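 Huh7 cells stably carrying NPC1 promoter–luciferase, plated in Opti-MEM with 10% FBS for 2 h, were exposed to compound in DMSO for 24 h at 37 °C; luciferase reagent was added for 10 min and luminescence read.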
# SMN2 splice enh – increases expression of the SMN2 splice variant | HEK293 SMN2-luciferase splicing reporter, luminescence, 30-36 h | Potency, µM (top dose mostly 46.1 µM), for inactives: at the top dose activity change, positive = activation, usual class: activators | 210,000 tested, 2.8% active | AID 1458; also: % of control where 0% means no effect; nearly all actives have a fitted effect of over 55% in size
#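 qHTS luciferase splicing reporter: luminescence rises when SMN2 exon 7 is included in transfected HEK293 cells. Compound exposure lasted 30-36 h at 37C, with 4.5 mM final sodium butyrate as control, followed by a ONE-Glo read.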
# FLuc modulator – counter-screen for miR-21 project: firefly luciferase inhibitors or activators | 360,000 tested, 6.9% active | P08659 | AID 588342 | Potency, µM (titrated, usually from 57.5 µM), for the others: at the highest dose activity change, negative = inhibition, actives largely listed as inhibitors | purified FLuc, Km substrates, luminescence inhibition;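 also: plate controls were vehicle for no effect and reference inhibitor for full effect; nearly all actives have a fitted effect of over 55% in size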
# Target sequence (P08659 whole entry, looked up): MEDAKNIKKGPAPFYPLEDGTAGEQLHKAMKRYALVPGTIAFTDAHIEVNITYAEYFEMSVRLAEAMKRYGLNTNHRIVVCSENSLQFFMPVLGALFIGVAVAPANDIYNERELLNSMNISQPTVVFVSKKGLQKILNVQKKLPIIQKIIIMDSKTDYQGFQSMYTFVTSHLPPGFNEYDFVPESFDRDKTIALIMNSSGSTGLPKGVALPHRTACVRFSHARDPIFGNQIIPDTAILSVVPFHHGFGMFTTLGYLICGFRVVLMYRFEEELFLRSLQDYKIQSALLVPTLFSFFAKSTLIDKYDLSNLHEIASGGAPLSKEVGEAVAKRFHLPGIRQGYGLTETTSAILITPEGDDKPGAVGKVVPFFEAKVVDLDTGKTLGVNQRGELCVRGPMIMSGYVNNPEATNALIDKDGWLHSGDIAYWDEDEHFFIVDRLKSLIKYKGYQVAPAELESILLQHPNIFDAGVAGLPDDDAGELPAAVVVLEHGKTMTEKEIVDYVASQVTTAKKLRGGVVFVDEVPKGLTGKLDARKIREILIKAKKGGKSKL
#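 Purified P. pyralis luciferase, 10 nM final, with Km-level 10 uM D-luciferin and 10 uM ATP in 50 mM Tris acetate pH 7.5, 10 mM Mg acetate, 0.01% Tween-20, 0.05% BSA; 6-point qHTS titration about 60 µM downward; luminescence read.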
# The depositor's hits bear a star; ? = inconclusive; . = no result shown; [ ] = remark or other dose. Shown are actives, neighbours in structure and some others; about 9.3% of the full set was active somewhere. Calls follow the shape of the dose curve; as a rule, active = well fitted curve in the direction sought with a large enough effect; inconclusive = small, poorly fitted or top-dose-only effect, or another doubt; inactive = no such curve, though single readings can be large; an effect the other way counts as inactive or inconclusive. Potency is read from the fitted curve at half-maximal effect.
SMILES,Rab9 promoter act,ELG1 genotoxic,ELG1 DNA repair,NPC1 promoter act,SMN2 splice enh,FLuc modulator
CC(C)(C)N(Cc1ccccc1)C(=O)c1ccc2c(c1)OCCO2,-5%,-2%,-8%,2%,-8%,-1%
CCOC(=O)c1ccc(NC(=O)CSc2cn(CC(=O)N3CCCC3)c3ccccc23)cc1,.,.,.,.,.,-10%
Cn1/c(=N/NC(=O)c2ccccc2Br)sc2ccccc21,4µM*,?,?,?,?,15µM*
O=C(Nc1nc(-c2ccc(F)cc2)cs1)C1CCCO1 (centres undefined),23%,11%,?,18%,11%,12µM*
Cc1ccc(OC(=O)c2cc(=O)c3ccccc3o2)cc1,1%,1%,10%,-1%,3%,0%
COC(=O)c1[nH]c2cccc(OC)c2c1NC(=O)CN1CCN(c2cccc(OC)c2)C(C)C1 (centres undefined),-10%,-33%,13µM*,1%,0%,-1%
O=C(Nc1cccc(S(=O)(=O)N2CCCC2)c1)c1ccc2ccccc2n1,-2%,-12%,21µM*,-4%,-58%,?
Cc1ccc2scc(N3CCc4ccccc4C3)c(=O)c2c1,.,.,.,.,.,4.8µM*
CCOc1ccc2nc(NS(=O)(=O)c3ccc(NC(C)=O)cc3)sc2c1,11%,?,0%,2%,14%,3%
COCCN(Cc1nc(-c2ccc(-c3ccccc3)cc2)oc1C)C(C)C,?,0.92µM*,?,-20%,.,9.5µM*
Cn1nc(C(=O)Nc2ccc3c(c2)OCCO3)cc1C(=O)O,-5%,13%,?,3%,-1%,9.5µM*
Cc1ccc(-c2nc(CSCC(=O)NCC3CCCO3)c(C)o2)cc1 (centres undefined),3%,0%,9%,7%,.,?
COC(=O)N1C(/C=C/c2ccc3c(c2)OCO3)=Cc2ccccc2C1CC(C)=O (centres undefined),.,.,.,.,-4%[9.22 µM],.
CCOC(=O)C1CCN(C(=O)/C=C/c2ccccc2OC)CC1,-1%,1%,16%,1%,1%,-5%
COc1cc(OC)cc(C(=O)Nc2ccccc2N2CCOCC2)c1,4%,0%,-10%,-1%,-24%,2%
COC(=O)c1ccc(C(NC(=O)OCc2ccccc2)/C(F)=C/[C@@H](C)C(=O)NCc2ccc(-c3ccccc3)cc2)cc1 (some centres undefined),0%,16%,25%,-2%,16%,-21%
COc1ccc(-c2cc3c(=O)n(CC(=O)NCCCN4CCC(Cc5ccccc5)CC4)ncn3n2)cc1,?,?,?,?,.,4.8µM*
CCc1nc(C)cn1S(=O)(=O)c1ccc(Cl)c(Cl)c1OC,.,.,.,.,-76%,-2%
Cc1cc(/C=C\c2ccccc2)nc2ccccc12,?,?,?,23%,.,1.5µM*
COc1cccc(CNC(=O)c2sc3nc[nH]c(=O)c3c2C)c1,.,.,.,.,.,-8%
CNC(=S)NCCc1ccccc1,1%,3%,?,-2%,.,-2%
CCOC(=O)c1ccc2c(c1)[nH]c(=S)n2CC,?,21µM*,?,18%,.,19µM*
CCn1ccnc1CN1CCN(CCC(C)C)C(CCO)C1 (centres undefined),-5%,-1%,8%,-2%,.,4%
COC(=O)CCNC(=O)N1CCN(c2nnc(C)c3c(C)n(-c4ccc(Cl)cc4)nc23)CC1,.,.,.,.,.,-1%
O=C(NNC(=S)NC(=O)c1cccnc1)c1ccc(F)cc1,-2%,1%,?,-2%,.,-7%
O=C(Nc1ccc(Br)cn1)c1cccc(S(=O)(=O)N2CCCC2)c1,.,-3%,?,.,.,.
Cc1cc(C)nc(N/N=C/c2cc(Br)ccc2O)n1,-7%,?,?,-6%,.,8.5µM*
